DT40 TDP1 no CPT – qHTS for Inhibitors of human tyrosyl-DNA phosphodiesterase 1 (TDP1): qHTS in cells in absence of CPT. DT40 Tdp1-/- hTDP1 cells, no CPT, ATP luminescence, 48 h. Potency, µM (top dose mostly 46.2 µM), actives largely listed as inhibitors. 420,000 tested, 15% active. AID 686978, 2013; note: nearly all actives have a fitted effect of over 55% in size
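Chicken DT40 Tdp1-/- cells stably complemented with human TDP1 were seeded at 400 cells/well with DMSO in place of 20 nM camptothecin. After compound pinning, cells grew at least 48 hr at 37 °C; viability read by CellTiter-Glo luminescence.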
DT40 TDP1 CPT – DT40-hTDP1 cell growth loss with CPT; chicken DT40 Tdp1-/-;hTDP1 cells + 20 nM CPT, ATP luminescence, 48 h; Potency, µM (top dose mostly 46.2 µM), usual class: inhibitors; 420,000 tested, 12% active; AID 686979; note: nearly all actives have a fitted effect of over 55% in size
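Chicken DT40 Tdp1-/- cells stably complemented with human TDP1 were seeded at 400 cells/well in medium containing 20 nM camptothecin, exposed to pin-transferred compounds, and grown at 37 °C for at least 48 hr. Viability was read as ATP luminescence.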
TGFb SMAD3 inh – TGF-b pathway inhibition. HepG2 CAGA-GFP TGF-b/SMAD3 reporter, GFP fluorescence, 18 h; TGF-beta stimulated, 500 pg/mL final. Potency, µM (doses to about 46.1 µM), actives largely listed as inhibitors. 410,000 tested, 1.2% active; note: nearly all actives have a fitted effect of over 65% in size
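Inhibition was scored as loss of TGF-beta-induced (500 pg/mL final, 18 hours, 37 degrees C) GFP in HEPG2 cells carrying a CAGA-GFP reporter, in DMEM with 1% FBS. Well GFP was summed per cell; Activity was normalised to unstimulated and stimulated DMSO wells, then concentration-response fitting.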
TDP1 inh – TDP1 (human) enzyme inhibition | 350,000 tested, 0.28% active | recombinant TDP1, AlphaScreen DNA substrate cleavage | Potency, µM (series often up to 130 µM), most hits filed as inhibitors | Q9NUW8; note: nearly all actives have a fitted effect of over 40% in size
Target sequence (Q9NUW8 whole entry, looked up): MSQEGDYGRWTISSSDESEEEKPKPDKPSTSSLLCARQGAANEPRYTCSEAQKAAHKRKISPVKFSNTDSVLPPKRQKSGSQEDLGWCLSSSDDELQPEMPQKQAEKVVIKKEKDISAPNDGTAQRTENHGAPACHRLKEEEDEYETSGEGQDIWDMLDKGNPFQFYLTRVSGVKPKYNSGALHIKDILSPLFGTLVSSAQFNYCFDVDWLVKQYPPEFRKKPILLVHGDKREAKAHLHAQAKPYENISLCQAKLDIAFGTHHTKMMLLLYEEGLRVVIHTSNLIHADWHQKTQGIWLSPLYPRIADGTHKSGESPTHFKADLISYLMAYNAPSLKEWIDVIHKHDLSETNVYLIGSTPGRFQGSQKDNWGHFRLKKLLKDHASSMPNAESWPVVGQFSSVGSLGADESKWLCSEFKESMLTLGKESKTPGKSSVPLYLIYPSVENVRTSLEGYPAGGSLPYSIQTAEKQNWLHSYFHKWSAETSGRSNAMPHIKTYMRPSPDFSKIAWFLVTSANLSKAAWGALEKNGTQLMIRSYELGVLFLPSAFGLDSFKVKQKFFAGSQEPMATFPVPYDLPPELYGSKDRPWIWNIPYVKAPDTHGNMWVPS
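Compounds were preincubated with Tdp1 (1 nM final) for 15 min at room temperature before substrate (15 nM final) started a 5 min reaction; beads (10 ug/ml final) were then added for 10 min before AlphaScreen detection.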
HepG2 viability – HepG2 cytotoxicity, counter-screen for TGF-b inhibitors; HepG2 CAGA-GFP viability, ATP luminescence, 18 h; 410,000 tested, 0.76% active; AID 588856; Potency, µM (series often up to 46.1 µM), hits mostly cytotoxic
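CellTiter-Glo luminescence gave cytotoxicity after 18 hours at 37 degrees C. The cells were HepG2 CAGA-GFP in 1% FBS DMEM, stimulated with 500 pg/mL TGF-beta after compound addition. %Activity was normalised to no-cell wells (complete cell-killing) and DMSO (no toxicity), and curves were fitted and classified.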
IL-1B inflam inh – blocks inflammasome-driven IL-1 beta release | THP-1 LPS/ATP IL-1B secretion, AlphaLISA, 16 h; stronger effect = lower value | activity change, % at 57.5 µM | 360,000 tested, 4.7% active | AID 743279; in the data active = activity change below about -50%; inconclusive = mostly about -30% to -49%
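Secreted IL-1B measured by AlphaLISA bead assay after 16 h compound exposure of THP-1 cells; compounds (final up to 57.5 uM) added 1 h before LPS (250 ng/mL) and ATP (1.25 mM) stimulation; lower signal means less secretion.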
Of the large screens only hits and unclear results are named; the others gave an inactive call. Only some compounds are listed: those with a hit (about 18% of all), similar ones and a draw of the others. Unless noted, calls come from the whole dose curve; as a rule, active = well fitted curve in the direction sought with a large enough effect; inconclusive = small, poorly fitted or top-dose-only effect, or another doubt; inactive = no such curve, though single readings can be large; an effect the other way counts as inactive or inconclusive.

CC(=O)C1=CCC(c2ccc(C)cc2)N(S(=O)(=O)c2ccc(Cl)cc2)C1 (stereo unspecified)	DT40 TDP1 no CPT 16µM, DT40 TDP1 CPT inconclusive, IL-1B inflam inh inconclusive (no result: TDP1 inh)
Cc1noc(C)c1NC(=O)Nc1ccc2c(c1)C(=O)N([C@H](C)CO)C[C@H](C)[C@@H](CN(C)S(=O)(=O)c1cccs1)O2	none
C#CCN(C[C@@H]1[C@@H](OC(=O)NCc2ccco2)[C@@H](OC(=O)NCc2ccco2)Cn2c(=O)ccc(=O)n21)S(=O)(=O)c1ccc(C)cc1	DT40 TDP1 no CPT 4.6µM, DT40 TDP1 CPT 4.6µM, TGFb SMAD3 inh inconclusive, IL-1B inflam inh -109 (no result: TDP1 inh)
COc1ccc(-c2cc(C)no2)cc1S(=O)(=O)NCc1cccs1	DT40 TDP1 no CPT 14.6µM, DT40 TDP1 CPT 14.6µM (no result: IL-1B inflam inh)
Cc1ccc(CN2[C@@H](CC3CCCCC3)COCCS2(=O)=O)cc1	DT40 TDP1 no CPT 12.6µM, DT40 TDP1 CPT inconclusive, TGFb SMAD3 inh inconclusive (no result: TDP1 inh)
COc1ccc(-c2ccc3c(N)c(C(=O)Nc4ccc(C)cc4C)sc3n2)cc1OC	DT40 TDP1 no CPT inconclusive, DT40 TDP1 CPT 4.1µM (no result: IL-1B inflam inh)
COc1cccc(CC(=O)Nc2ccc3c(c2)c(=O)n(C)n3-c2ccc(C(C)(C)C)cc2)c1	DT40 TDP1 no CPT inconclusive, DT40 TDP1 CPT 26µM, TGFb SMAD3 inh inconclusive (no result: TDP1 inh)
CN1CCN(c2ccc(S(=O)(=O)N3CCOCC3)cc2NC(=O)Cc2ccccc2F)CC1	none
O=C(Nc1cccc([N+](=O)[O-])c1)C1CCN(C(=O)Cc2ccccc2)CC1	none
COC(=O)c1ccc(CSc2nc3c([nH]c4ccccc43)c(=O)n2-c2cccc(Cl)c2)o1	DT40 TDP1 no CPT inconclusive, DT40 TDP1 CPT inconclusive (no result: IL-1B inflam inh)
Cc1ccc(-n2ncc3c(N4CCN(c5ccc(F)cc5)CC4)ncnc32)cc1	none (no result: IL-1B inflam inh)
Cc1cc(-c2ccc(C)c(S(=O)(=O)NCC3CCN(Cc4ccc(F)cc4)CC3)c2)on1	DT40 TDP1 no CPT inconclusive, DT40 TDP1 CPT 18.4µM, TGFb SMAD3 inh inconclusive, IL-1B inflam inh -87.8
CCCCn1c(N)c(N(Cc2ccccc2OC)C(=O)c2sccc2C)c(=O)[nH]c1=O	none (no result: TDP1 inh)
CC(=O)Oc1ccc(C(=O)Nc2cccc(C(=O)Nc3ccccc3C(=O)O)c2)cc1	none (no result: TDP1 inh)
COc1ccc(-c2noc(C3CC(=O)N(c4ccc5c(c4)OCCO5)C3)n2)c(OC)c1 (stereo unspecified)	DT40 TDP1 no CPT inconclusive, DT40 TDP1 CPT inconclusive (no result: IL-1B inflam inh)
O=C(N/N=C/c1ccc(-c2ccc([N+](=O)[O-])cc2)o1)[C@H]1C[C@@H]1c1ccccc1	DT40 TDP1 no CPT inconclusive, DT40 TDP1 CPT inconclusive (no result: TDP1 inh)
O=C(CC1SC(=Nc2ccc(OC(F)F)cc2)N(CCN2CCOCC2)C1=O)Nc1ccccc1 (stereo unspecified)	DT40 TDP1 no CPT inconclusive, DT40 TDP1 CPT 16µM (no result: TDP1 inh)
CC(C)C[C@@H](C)C(=O)N(Cc1ccccc1)c1ccccc1	DT40 TDP1 no CPT inconclusive, DT40 TDP1 CPT inconclusive
COc1ccc(CNC(=S)Nc2cccc(C)c2)cc1	DT40 TDP1 no CPT inconclusive, TGFb SMAD3 inh inconclusive
Cc1ccn2c(Nc3ccc4c(c3)OCO4)c(-c3ccc(C)o3)nc2c1	DT40 TDP1 no CPT inconclusive, DT40 TDP1 CPT 15µM, TGFb SMAD3 inh inconclusive (no result: IL-1B inflam inh)
O=C(c1ccc([N+](=O)[O-])cc1)N1CCN(c2ncccn2)CC1	none (no result: TDP1 inh)
Cc1ccccc1C(=O)N1CCC(C(=O)Nc2cccc(S(=O)(=O)N3CCCCC3)c2)CC1	DT40 TDP1 no CPT inconclusive, DT40 TDP1 CPT inconclusive, TGFb SMAD3 inh inconclusive
CNC(=O)C(C#N)(Cc1cc(C(C)=O)ccc1OC)Cc1cc(C(C)=O)ccc1OC	none (no result: TDP1 inh)
COc1ccc(CCNC(=O)c2nc3ncccn3n2)cc1OC	DT40 TDP1 no CPT 16µM, DT40 TDP1 CPT inconclusive
CC(=O)C1=CCC(c2ccc(Cl)c(Cl)c2)N(S(=O)(=O)c2ccc(C)cc2)C1 (stereo unspecified)	DT40 TDP1 no CPT 15µM, DT40 TDP1 CPT inconclusive, TGFb SMAD3 inh inconclusive, IL-1B inflam inh -84 (no result: TDP1 inh)
CCN1CCN(c2ccc(S(=O)(=O)N3CCCCC3)cc2NC(=O)CCNC(C)=O)CC1	none (no result: TDP1 inh)
Cc1ccc(Cl)cc1Nc1nn2c(=O)c3ccc(C(=O)NC4CCCCC4)cc3nc2s1	none (no result: IL-1B inflam inh)
CCOc1cccc(C2C=C(c3ccc4c(c3)OCO4)NC(c3ccccc3F)N2)c1O (stereo unspecified)	DT40 TDP1 no CPT 16µM, DT40 TDP1 CPT 11µM, TGFb SMAD3 inh inconclusive (no result: IL-1B inflam inh)
CCOC(=O)c1ccc(NC(=O)c2cc3cc(C)ccc3n2C)cc1	DT40 TDP1 no CPT inconclusive, DT40 TDP1 CPT inconclusive (no result: IL-1B inflam inh)
NC(=O)c1cccc(-c2ccnc3c2CC(C(=O)NCC2CC2)O3)c1 (stereo unspecified)	none (no result: TDP1 inh)

From PubChem
